Test results published in PubChem BioAssay AID1159580 (chemical genetic matrix, 2015).
Screen size: about 5,500 compounds; about 2,000 (36%) were called active. Not shown: some 18% with an inconclusive outcome. No stated cut-off is given here; in the data, active means normalized growth mostly below about 0.91 (no sharp cut-off); inconclusive means no clear call, values can overlap the other calls; inactive means mostly above about 0.92. This is one part of the list.

Assay: chemical genetic growth profiling, strain panel (AID 1159580);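 further: tested at 20 µM; growth read once vehicle control cultures reached saturation at 30 °C; 1 = growth at the plate median or of vehicle wells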
Details: growth OD

Measured: normalized growth

C[C@@H]1[C@H]2[C@H](O[C@@H]3O[C@H](CO)[C@@H](O)[C@H](O)[C@H]3O)OC=C(C(=O)O)[C@H]2C[C@@H]1O
inactive: S. cerevisiae deletion strains, locus YAL013W, strain DEP1, stronger effect = lower value 1.01 | S. cerevisiae deletion strains, locus YBR021W, strain FUR4, stronger effect = lower value 1.05 | S. cerevisiae deletion strains, locus YBR229C, strain ROT2, stronger effect = lower value 0.964 | S. cerevisiae deletion strains, locus YCL029C, strain bik1, stronger effect = lower value 0.963 | S. cerevisiae deletion strains, locus YDL035C, strain GPR1, stronger effect = lower value 1.02 | S. cerevisiae deletion strains, locus YDL074C, strain BRE1, stronger effect = lower value 1.08 | S. cerevisiae deletion strains, locus YDL101C, strain DUN1, stronger effect = lower value 0.98 | S. cerevisiae deletion strains, locus YDL134C, strain PPH21, stronger effect = lower value 0.999 | S. cerevisiae deletion strains, locus YDL185W, strain tfp1, stronger effect = lower value 0.962 | S. cerevisiae deletion strains, locus YDL192W, strain arf1, stronger effect = lower value 1.03 | S. cerevisiae deletion strains, locus YDR101C, strain arx1, stronger effect = lower value 1.01 | S. cerevisiae deletion strains, locus YDR162C, strain NBP2, stronger effect = lower value 0.963 | S. cerevisiae deletion strains, locus YDR318W, strain mcm21, stronger effect = lower value 0.986 | S. cerevisiae deletion strains, locus YDR388W, stronger effect = lower value 0.996 | S. cerevisiae deletion strains, locus YDR502C, strain sam2, stronger effect = lower value 1 | S. cerevisiae deletion strains, locus YEL061C, strain CIN8, stronger effect = lower value 0.999 | S. cerevisiae deletion strains, locus YER110C, stronger effect = lower value 0.974 | S. cerevisiae deletion strains, locus YER155C, strain BEM2, stronger effect = lower value 1.02 | S. cerevisiae deletion strains, locus YER167W, strain BCK2, stronger effect = lower value 1 | S. cerevisiae deletion strains, locus YGL078C, strain dbp3, stronger effect = lower value 0.986 | S. cerevisiae deletion strains, locus YGL086W, strain mad1, stronger effect = lower value 1.01 | S. cerevisiae deletion strains, locus YGL248W, strain PDE1, stronger effect = lower value 0.987 | S. cerevisiae deletion strains, locus YGR078C, strain PAC10, stronger effect = lower value 0.984 | S. cerevisiae deletion strains, locus YGR135W, strain pre9, stronger effect = lower value 0.98 | S. cerevisiae deletion strains, locus YGR252W, strain gcn5, stronger effect = lower value 0.995 | S. cerevisiae deletion strains, locus YHR030C, strain SLT2, stronger effect = lower value 1.01 | S. cerevisiae deletion strains, locus YHR079C, strain IRE1 (second series), stronger effect = lower value 0.985 | S. cerevisiae deletion strains, locus YHR094C, strain hxt1, stronger effect = lower value 0.991 | S. cerevisiae deletion strains, locus YHR129C, strain ARP1, stronger effect = lower value 1 | S. cerevisiae deletion strains, locus YHR200W, strain rpn10, stronger effect = lower value 0.99 | S. cerevisiae deletion strains, locus YIL066C, strain RNR3, stronger effect = lower value 1 | S. cerevisiae deletion strains, locus YIL073C, strain SPO22, stronger effect = lower value 1.01 | S. cerevisiae deletion strains, locus YIL125W, strain kgd1, stronger effect = lower value 0.978 | S. cerevisiae deletion strains, locus YIR030C, strain dcg1, stronger effect = lower value 0.995 | S. cerevisiae deletion strains, locus YJL095W, strain BCK1, stronger effect = lower value 0.996 | S. cerevisiae deletion strains, locus YJL134W, strain LCB3, stronger effect = lower value 0.988 | S. cerevisiae deletion strains, locus YJL168C, strain set2, stronger effect = lower value 1.01 | S. cerevisiae deletion strains, locus YJL187C, strain SWE1 (second series), stronger effect = lower value 0.987 | S. cerevisiae deletion strains, locus YJR043C, strain POL32, stronger effect = lower value 1.01 | S. cerevisiae deletion strains, locus YKL009W, strain mrt4, stronger effect = lower value 1.03 | S. cerevisiae deletion strains, locus YKL068W, stronger effect = lower value 0.977 | S. cerevisiae deletion strains, locus YKL085W, strain MDH1 (second series), stronger effect = lower value 0.987 | S. cerevisiae deletion strains, locus YKL085W, strain MDH1, stronger effect = lower value 0.987 | S. cerevisiae deletion strains, locus YKR001C, strain vps1, stronger effect = lower value 0.983 | S. cerevisiae deletion strains, locus YLR039C, strain RIC1, stronger effect = lower value 1.03 | S. cerevisiae deletion strains, locus YLR058C, strain SHM2, stronger effect = lower value 0.977 | S. cerevisiae deletion strains, locus YLR102C, strain apc9, stronger effect = lower value 0.987 | S. cerevisiae deletion strains, locus YLR262C, strain YPT6, stronger effect = lower value 0.908 | S. cerevisiae deletion strains, locus YLR268W, strain sec22, stronger effect = lower value 1.02 | S. cerevisiae deletion strains, locus YLR330W, strain CHS5, stronger effect = lower value 1.01 | S. cerevisiae deletion strains, locus YLR342W, strain FKS1 (second series), stronger effect = lower value 1.11 | S. cerevisiae deletion strains, locus YLR371W, strain rom2, stronger effect = lower value 0.978 | S. cerevisiae deletion strains, locus YLR418C, strain cdc73, stronger effect = lower value 0.984 | S. cerevisiae deletion strains, locus YML016C, strain PPZ1, stronger effect = lower value 0.998 | S. cerevisiae deletion strains, locus YML032C, strain rad52, stronger effect = lower value 0.995 | S. cerevisiae deletion strains, locus YML124C, strain tub3, stronger effect = lower value 0.992 | S. cerevisiae deletion strains, locus YMR078C, strain ctf18, stronger effect = lower value 0.976 | S. cerevisiae deletion strains, locus YMR223W, strain ubp8, stronger effect = lower value 1.02 | S. cerevisiae deletion strains, locus YMR307W, strain GAS1, stronger effect = lower value 1.16 | S. cerevisiae deletion strains, locus YNL067W, strain RPL9B, stronger effect = lower value 0.992 | S. cerevisiae deletion strains, locus YNL128W, strain TEP1, stronger effect = lower value 1 | S. cerevisiae deletion strains, locus YNL233W, strain BNI4, stronger effect = lower value 1.01 | S. cerevisiae deletion strains, locus YNL250W, strain rad50, stronger effect = lower value 0.992 | S. cerevisiae deletion strains, locus YNL271C, strain bni1, stronger effect = lower value 0.994 | S. cerevisiae deletion strains, locus YNL298W, strain CLA4, stronger effect = lower value 0.991 | S. cerevisiae deletion strains, locus YNL307C, strain MCK1, stronger effect = lower value 0.986 | S. cerevisiae deletion strains, locus YNR052C, strain pop2, stronger effect = lower value 0.96 | S. cerevisiae deletion strains, locus YOL012C, strain htz1 0.853 | S. cerevisiae deletion strains, locus YOL147C, strain pex11, stronger effect = lower value 0.991 | S. cerevisiae deletion strains, locus YOR061W, strain CKA2, stronger effect = lower value 0.962 | S. cerevisiae deletion strains, locus YOR069W, strain VPS5, stronger effect = lower value 0.999 | S. cerevisiae deletion strains, locus YOR136W, strain idh2, stronger effect = lower value 0.989 | S. cerevisiae deletion strains, locus YOR144C, strain elg1, stronger effect = lower value 0.981 | S. cerevisiae deletion strains, locus YOR184W, strain ser1, stronger effect = lower value 1.02 | S. cerevisiae deletion strains, locus YOR316C, strain cot1, stronger effect = lower value 0.981 | S. cerevisiae deletion strains, locus YPR119W, strain clb2, stronger effect = lower value 0.999 | S. cerevisiae deletion strains, locus YPR141C, strain kar3, stronger effect = lower value 0.97 | S. cerevisiae deletion strains, locus YPR163C, strain tif3, stronger effect = lower value 0.989 | S. cerevisiae deletion strains, locus YPR167C, strain met16, stronger effect = lower value 0.973 | S. cerevisiae deletion strains, strain wtn01, stronger effect = lower value 1.01 | S. cerevisiae strains, strain wild type, stronger effect = lower value 1
